Measurements from PubChem BioAssay AID1159580 (chemical genetic matrix, 2015).
The campaign covered roughly 5,500 compounds. About 2,000 (36%) were called active. Inconclusive results (about 18%) are left out. Rule as the data show it: active = normalized growth mostly below about 0.91 (no sharp cut-off); inconclusive = no clear call, values can overlap the other calls; inactive = mostly above about 0.92. The list shows a part of the results.

Assay: chemical genetic growth profiling, strain panel (AID 1159580);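 also: tested at 20 µM; growth read once vehicle control cultures reached saturation at 30 °C; 1 = growth at the plate median or of vehicle wells; lower values mean less growth of the strain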
Conditions: growth OD

Measured: normalized growth

CCOC([O-])=Nc1c[n+](N2CCOCC2)no1
inactive: S. cerevisiae deletion strains, locus YJR075W, strain HOC1, hits give low values 1.01 | S. cerevisiae deletion strains, locus YKL009W, strain mrt4, hits give low values 1.05 | S. cerevisiae deletion strains, locus YKL068W, hits give low values 0.993 | S. cerevisiae deletion strains, locus YKL085W, strain MDH1 (second series), hits give low values 1.04 | S. cerevisiae deletion strains, locus YKL085W, strain MDH1, hits give low values 1.04 | S. cerevisiae deletion strains, locus YKL160W, strain elf1, hits give low values 0.984 | S. cerevisiae deletion strains, locus YKL190W, strain CNB1, hits give low values 1.01 | S. cerevisiae deletion strains, locus YKR001C, strain vps1, hits give low values 0.976 | S. cerevisiae deletion strains, locus YKR026C, strain gcn3, hits give low values 0.994 | S. cerevisiae deletion strains, locus YKR091W, strain srl3, hits give low values 0.995 | S. cerevisiae deletion strains, locus YLL001W, strain dnm1, hits give low values 0.988 | S. cerevisiae deletion strains, locus YLL026W, hits give low values 0.993 | S. cerevisiae deletion strains, locus YLL041C, strain sdh2, hits give low values 0.988 | S. cerevisiae deletion strains, locus YLR027C, strain aat2, hits give low values 0.997 | S. cerevisiae deletion strains, locus YLR039C, strain RIC1, hits give low values 1.02 | S. cerevisiae deletion strains, locus YLR058C, strain SHM2, hits give low values 1.01 | S. cerevisiae deletion strains, locus YLR102C, strain apc9, hits give low values 0.999 | S. cerevisiae deletion strains, locus YLR113W, strain HOG1, hits give low values 1.01 | S. cerevisiae deletion strains, locus YLR221C, strain rsa3, hits give low values 0.985 | S. cerevisiae deletion strains, locus YLR258W, strain gsy2, hits give low values 0.999 | S. cerevisiae deletion strains, locus YLR262C, strain YPT6 (second series), hits give low values 1.01 | S. cerevisiae deletion strains, locus YLR262C, strain YPT6, hits give low values 1.05 | S. cerevisiae deletion strains, locus YLR268W, strain sec22, hits give low values 0.964 | S. cerevisiae deletion strains, locus YLR320W, strain mms22, hits give low values 0.987 | S. cerevisiae deletion strains, locus YLR330W, strain CHS5, hits give low values 1.01 | S. cerevisiae deletion strains, locus YLR342W, strain FKS1 (second series), hits give low values 1.02 | S. cerevisiae deletion strains, locus YLR342W, strain FKS1, hits give low values 1 | S. cerevisiae deletion strains, locus YLR357W, strain rsc2, hits give low values 0.984 | S. cerevisiae deletion strains, locus YLR370C, strain arc18, hits give low values 0.982 | S. cerevisiae deletion strains, locus YLR371W, strain rom2, hits give low values 0.994 | S. cerevisiae deletion strains, locus YLR384C, strain iki3, hits give low values 0.994 | S. cerevisiae deletion strains, locus YLR418C, strain cdc73, hits give low values 0.993 | S. cerevisiae deletion strains, locus YML016C, strain PPZ1, hits give low values 1.02 | S. cerevisiae deletion strains, locus YML032C, strain rad52, hits give low values 0.984 | S. cerevisiae deletion strains, locus YML120C, strain ndi1, hits give low values 0.994 | S. cerevisiae deletion strains, locus YML124C, strain tub3, hits give low values 1 | S. cerevisiae deletion strains, locus YMR058W, strain fet3, hits give low values 0.995 | S. cerevisiae deletion strains, locus YMR078C, strain ctf18, hits give low values 0.996 | S. cerevisiae deletion strains, locus YMR125W, strain sto1, hits give low values 1.01 | S. cerevisiae deletion strains, locus YMR129W, hits give low values 0.994 | S. cerevisiae deletion strains, locus YMR205C, strain PFK2, hits give low values 0.995 | S. cerevisiae deletion strains, locus YMR223W, strain ubp8, hits give low values 0.998 | S. cerevisiae deletion strains, locus YMR231W, strain pep5, hits give low values 0.994 | S. cerevisiae deletion strains, locus YMR263W, strain SAP30, hits give low values 1.02 | S. cerevisiae deletion strains, locus YMR307W, strain GAS1, hits give low values 1.04 | S. cerevisiae deletion strains, locus YNL067W, strain RPL9B, hits give low values 1 | S. cerevisiae deletion strains, locus YNL071W, strain lat1, hits give low values 1 | S. cerevisiae deletion strains, locus YNL128W, strain TEP1, hits give low values 1.01 | S. cerevisiae deletion strains, locus YNL153C, strain GIM3, hits give low values 1 | S. cerevisiae deletion strains, locus YNL183C, strain NPR1, hits give low values 0.999 | S. cerevisiae deletion strains, locus YNL209W, strain ssb2, hits give low values 0.993 | S. cerevisiae deletion strains, locus YNL233W, strain BNI4, hits give low values 1.02 | S. cerevisiae deletion strains, locus YNL248C, strain rpa49, hits give low values 0.992 | S. cerevisiae deletion strains, locus YNL250W, strain rad50, hits give low values 0.982 | S. cerevisiae deletion strains, locus YNL271C, strain bni1, hits give low values 0.981 | S. cerevisiae deletion strains, locus YNL298W, strain CLA4, hits give low values 0.982 | S. cerevisiae deletion strains, locus YNL307C, strain MCK1, hits give low values 1.01 | S. cerevisiae deletion strains, locus YNL322C, strain KRE1 (second series), hits give low values 0.99 | S. cerevisiae deletion strains, locus YNL322C, strain KRE1, hits give low values 1.01 | S. cerevisiae deletion strains, locus YNR049C, strain mso1, hits give low values 0.988 | S. cerevisiae deletion strains, locus YNR052C, strain pop2, hits give low values 0.989 | S. cerevisiae deletion strains, locus YOL006C, strain TOP1, hits give low values 1.03 | S. cerevisiae deletion strains, locus YOL012C, strain htz1 0.747 | S. cerevisiae deletion strains, locus YOL147C, strain pex11, hits give low values 0.978 | S. cerevisiae deletion strains, locus YOR001W, strain rrp6, hits give low values 1.01 | S. cerevisiae deletion strains, locus YOR061W, strain CKA2, hits give low values 1.02 | S. cerevisiae deletion strains, locus YOR069W, strain VPS5, hits give low values 1.01 | S. cerevisiae deletion strains, locus YOR070C, strain gyp1, hits give low values 0.994 | S. cerevisiae deletion strains, locus YOR080W, strain dia2, hits give low values 0.997 | S. cerevisiae deletion strains, locus YOR083W, strain WHI5, hits give low values 0.988 | S. cerevisiae deletion strains, locus YOR106W, strain vam3, hits give low values 1.01 | S. cerevisiae deletion strains, locus YOR136W, strain idh2, hits give low values 0.993 | S. cerevisiae deletion strains, locus YOR144C, strain elg1, hits give low values 0.991 | S. cerevisiae deletion strains, locus YOR184W, strain ser1, hits give low values 1 | S. cerevisiae deletion strains, locus YOR231W, strain MKK1, hits give low values 1.01 | S. cerevisiae deletion strains, locus YOR265W, strain rbl2, hits give low values 0.991 | S. cerevisiae deletion strains, locus YOR270C, strain vph1, hits give low values 1.04 | S. cerevisiae deletion strains, locus YOR290C, strain snf2, hits give low values 0.992 | S. cerevisiae deletion strains, locus YOR316C, strain cot1, hits give low values 0.998 | S. cerevisiae deletion strains, locus YPL051W, strain arl3, hits give low values 0.995 | S. cerevisiae deletion strains, locus YPL055C, strain LGE1, hits give low values 1.04 | S. cerevisiae deletion strains, locus YPL078C, strain atp4, hits give low values 1 | S. cerevisiae deletion strains, locus YPL106C, strain sse1, hits give low values 0.963 | S. cerevisiae deletion strains, locus YPL240C, strain hsp82, hits give low values 0.981 | S. cerevisiae deletion strains, locus YPL241C, strain CIN2, hits give low values 1.01 | S. cerevisiae deletion strains, locus YPL256C, strain CLN2, hits give low values 1.04 | S. cerevisiae deletion strains, locus YPR119W, strain clb2, hits give low values 0.994 | S. cerevisiae deletion strains, locus YPR141C, strain kar3, hits give low values 0.983 | S. cerevisiae deletion strains, locus YPR163C, strain tif3, hits give low values 0.984 | S. cerevisiae deletion strains, locus YPR167C, strain met16, hits give low values 1 | S. cerevisiae deletion strains, strain wtn01, hits give low values 0.98 | S. cerevisiae strains, strain wild type, hits give low values 1.02
